From ChEMBL document CHEMBL4513216, “Probing the Open Global Health Chemical Diversity Library for Multistage-Active Starting Points for Next-Generation Antimalarials” (ACS Infect Dis, 2020)
Screen size: about 69,000 compounds; about 8,600 (12%) showed an effect of 50% or more. The full list was thinned out, with strong results kept by preference.

What follows are molecules tested on Plasmodium berghei (assay: Screen against P. berghei liver stage (PbLuc), transformed with Luciferase, at 10uM). Details: tested at 10 uM.
Format: functional, HepG2

Structure (SMILES)	INHIBITION [%]
Cc1ccc(NC(=O)c2nc3c(s2)CCCN3C(=O)C2CC2)cn1	-0.804
COCCN1CCC2(CCCN(C(=O)c3cncn3C)C2)CC1	49.7
CCN(Cc1ccoc1)C(=O)c1cc(C)c(C)c(S(N)(=O)=O)c1	-5.94
COCc1ncn2c1CN(S(=O)(=O)c1cccc(OC)c1)CC2	62.4
CC(NC(=O)c1cccs1)C(=O)NS(=O)(=O)c1ccc(C#N)cc1 (configuration not stated)	42.1
O=C(c1ccc(-n2cccn2)nc1)N1CCC(c2ccn[nH]2)C1 (configuration not stated)	23
O=C(NC1CC(=O)N(C2CC2)C1)c1ccc(Cl)s1 (configuration not stated)	33.1
Cc1ccc(C(C)(O)CNC(=O)NCCc2ccc3c(c2)CCO3)o1 (configuration not stated)	23.2
Cn1ccnc1C1CCN(S(=O)(=O)c2ccc3oc(=O)[nH]c3c2)CC1	59.7
CCNC(=O)N1CCc2ccc(NC(=O)NCC3CC3)cc21	10.7
CC(C)NC(=O)N1CCCC2(CCN(c3ccccc3)C2=O)C1 (configuration not stated)	-20.8
Cc1nc(CCNC(=O)Nc2cc(C(F)(F)F)c[nH]c2=O)cs1	19.7
COc1cccc(N2CCN(C(=O)c3noc4c3CCCCC4)CC2)c1	10.1
CN(C)c1ccc(C(=O)N2CCCC(n3cccn3)C2)nn1 (configuration not stated)	3.15
CCc1cc(CNC(=O)N(C2CC2)C(C)c2ccco2)[nH]n1 (configuration not stated)	55.9
O=C1NC2(Cc3ccccc31)CN(CC1CCNCC1)C2	26.7
Cc1cc(N(C)C)nc(N2CCCC2c2ccccn2)n1 (configuration not stated)	-30
CN(C)C(=O)CO[C@H]1CN(Cc2cccc(C#N)c2)[C@@H]2COC[C@H]12	7.31
CC(=O)N(Cc1ncc(C)o1)C1CCN(Cc2cnc(C)s2)C1 (configuration not stated)	14.2
CSc1nnc(CNC(=O)Nc2ccccc2F)n1C	31.7
CS(=O)(=O)N1CCC2(CCCN(c3ncc(F)cn3)C2)C1 (configuration not stated)	28.2
Cc1nc2c(c(C)c1CC(=O)Nc1ccccc1F)c(=O)[nH]n2C	60.9
O=C(CCc1nnc(-c2ccsc2)o1)NCC1CCN(C2CC2)C1 (configuration not stated)	-6.04

Structure (SMILES)	INHIBITION [%]
O=C(c1ccnnc1)N1CC[C@@H](O)[C@@H]1Cc1ccccc1	-3.58
Cc1nc(C)n(C2CCCN(C(=O)c3ccc4nccn4c3)C2)n1 (configuration not stated)	20.8
CCC(C)N(Cc1sccc1C)C(=O)c1cnc[nH]1 (configuration not stated)	9.41
Fc1cccc(Cl)c1CN1CCC(c2n[nH]c3ncccc23)CC1	24.4
CCn1cnnc1C1CCN(C(=O)c2ccc(Cl)cc2OC)CC1	25.1
CC(C)(C)c1nccc(N2CCC(OCCN3CCCCC3)C2)n1 (configuration not stated)	66.5
COCCN1CCOCC12CCN(Cc1ccn(C)n1)CC2	34.6
Cc1noc(C2CCCN(C(=O)c3cc(Cl)c(Cl)n3C)C2)n1 (configuration not stated)	51.4
O=C(c1n[nH]c2c1CCN(Cc1nccs1)C2)N1CCCC1	18.1
CC(C)NC(=O)[C@@H]1C[C@H]2OCC[C@H]2N(Cc2ccc3ccccc3n2)C1	19.4
Cc1cccn2c(CNC(C)CCn3cccn3)cnc12 (configuration not stated)	32.3
COc1cc(Cl)c(NC(=O)c2cc3c([nH]c2=O)CCCC3=O)cc1OC	43.6
Cc1cc(C2CCCN(CC(=O)Nc3nc4c(s3)CCC4)C2)n[nH]1 (configuration not stated)	75.8
Cc1nnc(NCC2(c3ccc(Cl)cc3Cl)CCOCC2)c(C#N)c1C	52.9
c1cc(-c2ccc3c(c2)CCC32CCN(c3nncs3)CC2)co1	24.9
CCN1CC2(CC1=O)CN(Cc1ccncc1)CCN(C(=O)C(C)C)C2 (configuration not stated)	38.5
Cn1ncc(C(=O)N2CCN(C(=O)c3ccco3)CC2)c1Cl	36.5
CC(NCCCN1CCCC1=O)c1ccc(F)cc1N(C)C (configuration not stated)	-2.75
Cn1ccnc1CN1CCc2onc(COCC3CC3)c2C1	19.6
O=C(Nc1ccc(F)cc1-c1nc(C2CC2)no1)N1CC[C@@H](O)C1	42.1
CN1CCCC(c2nccnc2-c2cccc(C(F)(F)F)c2)C1 (configuration not stated)	19.64
Cc1nc(CNC2CCCN(c3cccnn3)C2)no1 (configuration not stated)	26.5
N#Cc1ccc(CNC(=O)NC2CCN(CC(F)F)CC2)cc1	26.1

Structure (SMILES)	INHIBITION [%]
O=C(c1ccsc1)N1CCc2nnc(COc3cncnc3)n2CC1	53.9
Fc1cc(CNCCn2cccn2)ccc1-n1cncn1	50.8
CN(Cc1nc2c(cnn2C)c(=O)[nH]1)Cc1ccco1	-5.07
CC(C)n1ncc2c1NC(=O)CC21C(=O)Nc2c(Br)cc(Cl)cc21 (configuration not stated)	59.3
N#CCCn1cnc2c(Br)cc(Br)cc2c1=O	44.2
O=C(Nc1cccc(CNCc2cccs2)c1)C1CC1	20.5
CCOCCCNC(=O)Cc1cccs1	30.8
Cc1cccc(CN2CCN3C[C@H](Oc4cncnc4)C[C@H]3C2)n1	37.6
COC(=O)CN1Cc2cc3c(cc2NCCC1=O)OCO3	41.1
c1coc(CN2C[C@@H]3OCCN(CCN4CCCC4)[C@@H]3C2)c1	36.4
Cc1nc(C)n(C2CCCN(C(=O)c3cscn3)C2)n1 (configuration not stated)	60.2
CC(=O)N1CCCc2sc(C(=O)Nc3ccc(C)nc3)nc21	34.6
c1cnnc(N2CCCC(NCc3cn4ccccc4n3)C2)c1 (configuration not stated)	27.9
CC1(c2ncc(CN3CCSCC3)cn2)CCCCO1 (configuration not stated)	40.95
CCc1ccccc1NC(=O)c1cccc(N(C)S(C)(=O)=O)c1C	-15.3
CCn1ccnc1CN1CCN(Cc2ccc(C)o2)[C@@H]2CS(=O)(=O)C[C@@H]21	16.7
O=C(NCCNC(=O)c1scnc1Cl)c1ccoc1	-23.8
CCOCc1nc(-c2cccc(OC)c2OC)n(C2CCN(C)CC2)n1	21.2
Cc1ccccc1CCC(=O)N1CCCC(c2cc(C(N)=O)[nH]n2)C1 (configuration not stated)	11.9
CN(Cc1ccncc1)C(CO)c1cccc(F)c1 (configuration not stated)	68.5
Oc1cccc(CN2CCN(c3nccc(CCC(F)(F)F)n3)CC2)c1	74.7
